# “And” between values parts separate entries of the source, which are not always exact repeats. Equal entries are not always repeated. Among all 5,500 compounds or so, about 2,000 (36%) were called active. Another 18% or so got no clear call; they are omitted. This is one part of the list. A number with no mark means an inactive call. Cut-off read from the data, not from the text of the source: active = normalized growth mostly below about 0.91 (no sharp cut-off); inconclusive = no clear call, values can overlap the other calls; inactive = mostly above about 0.92.
# Experiment: chemical genetic growth profiling, strain panel (AID 1159580);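 note: tested at 20 µM; growth read once vehicle control cultures reached saturation at 30 °C; 1 = growth at the plate median or of vehicle wells; lower values mean less growth of the strain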
# Settings: growth OD
structure (smiles),measurement,setting,value
CN(C)CCOC(=O)COc1ccc(Cl)cc1,normalized growth,"S. cerevisiae deletion strains, locus YNL153C, strain GIM3, hits give low values",1.03 and 0.882
same,normalized growth,"S. cerevisiae deletion strains, locus YNL175C, strain NOP13, hits give low values",0.949
same,normalized growth,"S. cerevisiae deletion strains, locus YNL183C, strain NPR1, hits give low values",0.962
same,normalized growth,"S. cerevisiae deletion strains, locus YNL197C, strain WHI3, hits give low values",0.954
same,normalized growth,"S. cerevisiae deletion strains, locus YNL209W, strain ssb2, hits give low values",0.974
same,normalized growth,"S. cerevisiae deletion strains, locus YNL224C, strain SQS1, hits give low values",1.01
same,normalized growth,"S. cerevisiae deletion strains, locus YNL233W, strain BNI4, hits give low values",1.07
same,normalized growth,"S. cerevisiae deletion strains, locus YNL248C, strain rpa49, hits give low values",0.996
same,normalized growth,"S. cerevisiae deletion strains, locus YNL250W, strain rad50, hits give low values",1.01
same,normalized growth,"S. cerevisiae deletion strains, locus YNL271C, strain bni1, hits give low values",1.04
same,normalized growth,"S. cerevisiae deletion strains, locus YNL298W, strain CLA4, hits give low values",1.02
same,normalized growth,"S. cerevisiae deletion strains, locus YNL307C, strain MCK1, hits give low values",1.05
same,normalized growth,"S. cerevisiae deletion strains, locus YNL322C, strain KRE1 (second series), hits give low values",0.977
same,normalized growth,"S. cerevisiae deletion strains, locus YNL322C, strain KRE1, hits give low values",1.02
same,normalized growth,"S. cerevisiae deletion strains, locus YNR049C, strain mso1, hits give low values",0.955
same,normalized growth,"S. cerevisiae deletion strains, locus YNR052C, strain pop2, hits give low values",1.07
same,normalized growth,"S. cerevisiae deletion strains, locus YOL006C, strain TOP1, hits give low values",1.01
same,normalized growth,"S. cerevisiae deletion strains, locus YOL012C, strain htz1",1.88
same,normalized growth,"S. cerevisiae deletion strains, locus YOL147C, strain pex11, hits give low values",1.03
same,normalized growth,"S. cerevisiae deletion strains, locus YOR001W, strain rrp6, hits give low values",0.947
same,normalized growth,"S. cerevisiae deletion strains, locus YOR061W, strain CKA2, hits give low values",1.03
same,normalized growth,"S. cerevisiae deletion strains, locus YOR069W, strain VPS5, hits give low values",1
same,normalized growth,"S. cerevisiae deletion strains, locus YOR070C, strain gyp1, hits give low values",0.984
same,normalized growth,"S. cerevisiae deletion strains, locus YOR080W, strain dia2, hits give low values",0.952
same,normalized growth,"S. cerevisiae deletion strains, locus YOR083W, strain WHI5 (second series), hits give low values",0.994
same,normalized growth,"S. cerevisiae deletion strains, locus YOR083W, strain WHI5, hits give low values",0.979
same,normalized growth,"S. cerevisiae deletion strains, locus YOR106W, strain vam3, hits give low values",1
same,normalized growth,"S. cerevisiae deletion strains, locus YOR136W, strain idh2, hits give low values",1.03
same,normalized growth,"S. cerevisiae deletion strains, locus YOR144C, strain elg1, hits give low values",1.02
same,normalized growth,"S. cerevisiae deletion strains, locus YOR184W, strain ser1, hits give low values",1.15 [resistant] (active)
same,normalized growth,"S. cerevisiae deletion strains, locus YOR231W, strain MKK1, hits give low values",1.05
same,normalized growth,"S. cerevisiae deletion strains, locus YOR265W, strain rbl2, hits give low values",0.964
same,normalized growth,"S. cerevisiae deletion strains, locus YOR270C, strain vph1, hits give low values",0.884
same,normalized growth,"S. cerevisiae deletion strains, locus YOR290C, strain snf2, hits give low values",0.962
same,normalized growth,"S. cerevisiae deletion strains, locus YOR316C, strain cot1, hits give low values",1.02
same,normalized growth,"S. cerevisiae deletion strains, locus YPL051W, strain arl3, hits give low values",0.986
same,normalized growth,"S. cerevisiae deletion strains, locus YPL055C, strain LGE1, hits give low values",1.06 and 1.03
same,normalized growth,"S. cerevisiae deletion strains, locus YPL078C, strain atp4, hits give low values",0.973
same,normalized growth,"S. cerevisiae deletion strains, locus YPL106C, strain sse1, hits give low values",0.878
same,normalized growth,"S. cerevisiae deletion strains, locus YPL240C, strain hsp82, hits give low values",0.957
same,normalized growth,"S. cerevisiae deletion strains, locus YPL241C, strain CIN2, hits give low values",1.01
same,normalized growth,"S. cerevisiae deletion strains, locus YPL256C, strain CLN2, hits give low values",1.1
same,normalized growth,"S. cerevisiae deletion strains, locus YPR119W, strain clb2, hits give low values",1.03
same,normalized growth,"S. cerevisiae deletion strains, locus YPR141C, strain kar3, hits give low values",1.02
same,normalized growth,"S. cerevisiae deletion strains, locus YPR163C, strain tif3, hits give low values",1.06
same,normalized growth,"S. cerevisiae deletion strains, locus YPR167C, strain met16, hits give low values",1.05
same,normalized growth,"S. cerevisiae deletion strains, strain wtn01, hits give low values",1.04
same,normalized growth,"S. cerevisiae strains, strain wild type, hits give low values",1.03

# Reference: PubChem BioAssay AID1159580 (chemical genetic matrix, 2015)
